Reference: PubChem BioAssay (NCI)
Compounds without any hit were thinned out: in the full panel of roughly 79,000, 15% have a hit. The source made the active and inactive calls. No stated cut-off is given here; in the data, active means growth inhibition above about 70%; inactive means the rest.

Assay: NCI Yeast Anticancer Drug Screen. Data for the rad18 strain (AID 177)
Conditions: S. cerevisiae rad18 mutant growth inhibition; at 3.7 µM; hits give high values
Outline: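 Readout: growth inhibition vs vehicle controls. Cells: genetically altered yeast strain, DNA repair defect.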

| Structure (SMILES) | growth inhibition |
| --- | --- |
| CC(CN(C)C)C(=O)/C=C/c1ccc(Cl)c(Cl)c1 (stereo not drawn) | 15% (inactive) |
| CCCCCCNCCCNc1c2cc(OC)ccc2nc2cccc([N+](=O)[O-])c12 | 93% (active) |
| NC(=S)N1N=C2c3ccccc3CC[C@H]2[C@@H]1c1ccc(Cl)cc1 | 8% (inactive) |
| C/C(=N/NC(=S)Nc1ccccc1C)c1ccccn1 | 3% (inactive) |
| O=C1/C(=C/c2ccc(Cl)c(Cl)c2)CNC/C1=C\c1ccc(Cl)c(Cl)c1 | 16% (inactive) |
| CC(C)OP(=O)(OC(C)C)C(=NCCO)NNc1ccc([N+](=O)[O-])cc1 | 0% (inactive) |
| N#CCC(=O)N/N=C(\c1ccccc1)C(c1ccccc1)C1(O)C(=O)Nc2c(Cl)ccc(Cl)c21 (stereo not drawn) | 8% (inactive) |
| CC(C)(CN1CCCCC1)C(=O)CC(SCCS(=O)(=O)O)c1ccccc1 (stereo not drawn) | 11% (inactive) |
| COC1=CCC23C(=O)C=CC(=O)C2(C1)C(=O)c1ccccc1C3=O (stereo not drawn) | -20% (inactive) |
| CCCCN(CCCC)c1ccc(N=Nc2ccc(S(=O)(=O)O)cc2)cc1 | 0% (inactive) |
| c1ccc2nc3c(nc2c1)sc1ccccc13 | 21% (inactive) |
| O=C1c2ccccc2-c2ccc(N=Cc3ccccc3)cc21 | -8% (inactive) |
| CNC(=S)N/N=C(/C)CCC/C(C)=N/NC(=S)NC | 21% (inactive) |
| Nc1ccc(/C=C/c2ccc3cccnc3c2)cc1 | 1% (inactive) |
| COc1ccc2c3c1OC(C)C31CC(=O)CCC1CC2 (stereo not drawn) | -1% (inactive) |
| CCOC(=O)Nc1ccc(C)c(NC(=O)OCC)c1 | 14% (inactive) |
| CCN(CC)CCNc1ccc2nc(C)n3c4ccc(OC)cc4c(=O)c1c23 | 41% (inactive) |

| Structure (SMILES) | growth inhibition |
| --- | --- |
| C[N+](C)([O-])CCCNc1c2ccccc2nc2cccc([N+](=O)[O-])c12 | 96% (active) |
| O=C(c1cc(=O)c2ccc(O)cc2o1)c1ccc(Cl)cc1Cl | -19% (inactive) |
| CCCNC(=O)OCc1c(COC(=O)NCCC)c(-c2ccc(Cl)c(Cl)c2)n2c1CCC2 | -29% (inactive) |
| O=C(Cc1ccccc1)NN1C(=O)C(Cl)C1c1cc(Br)cc(Br)c1O (stereo not drawn) | 27% (inactive) |
| CCOC(=O)C(Cc1c2ccccc2cc2ccccc12)(NC(C)=O)C(=O)OCC | -1% (inactive) |
| O=[N+]([O-])/C=C/c1cc2ccc3ccccc3c2[nH]1 | 86% (active) |
| Fc1ccc(Nc2ccc3ccccc3c2)cc1 | 1% (inactive) |
| O=S1(=O)CCC2=CC(C(F)(F)F)=CC(C(F)(F)F)=CN21 | 67% (inactive) |
| CCCCS/C(=C(/C#N)C(N)=O)c1cc2c([nH]1)CCCC2 | -13% (inactive) |
| O=C(O)c1ccccc1C(=O)OC1CCc2ccccc2C1 (stereo not drawn) | -1% (inactive) |
| NC(=S)N/N=C1\c2ccccc2CCC1CCC1(O)CCc2ccccc2C1=O (stereo not drawn) | 50% (inactive) |
| Cc1cccc2c(Cl)c3cccc(C)c3nc12 | -3% (inactive) |
| CC(C)OC(=O)NNc1c(Cl)cc(Cl)cc1Cl | 15% (inactive) |
| Nc1ccc2c(c1)C(=O)c1c(F)cccc1-2 | 8% (inactive) |
| N#CSCC1COc2ccccc2O1 (stereo not drawn) | -22% (inactive) |
| Cc1ccc(S(=O)(=O)NC(=O)C2C(=O)CC3(CCCCC3)CC2=O)cc1 | -2% (inactive) |
| CC1=NN(C(=O)c2ccccc2O)C(=O)/C1=C/c1ccco1 | 17% (inactive) |

Same assay, conditions: S. cerevisiae rad18 mutant growth inhibition; at 11.0 µM; hits give high values

| Structure (SMILES) | growth inhibition |
| --- | --- |
| CC(CN(C)C)C(=O)/C=C/c1ccc(Cl)c(Cl)c1 (stereo not drawn) | 40% (inactive) |
| CCCCCCNCCCNc1c2cc(OC)ccc2nc2cccc([N+](=O)[O-])c12 | 93% (active) |
| NC(=S)N1N=C2c3ccccc3CC[C@H]2[C@@H]1c1ccc(Cl)cc1 | -9% (inactive) |
| C/C(=N/NC(=S)Nc1ccccc1C)c1ccccn1 | 3% (inactive) |
| O=C1/C(=C/c2ccc(Cl)c(Cl)c2)CNC/C1=C\c1ccc(Cl)c(Cl)c1 | 33% (inactive) |
| CC(C)OP(=O)(OC(C)C)C(=NCCO)NNc1ccc([N+](=O)[O-])cc1 | 13% (inactive) |
| N#CCC(=O)N/N=C(\c1ccccc1)C(c1ccccc1)C1(O)C(=O)Nc2c(Cl)ccc(Cl)c21 (stereo not drawn) | 15% (inactive) |
| CC(C)(CN1CCCCC1)C(=O)CC(SCCS(=O)(=O)O)c1ccccc1 (stereo not drawn) | 16% (inactive) |
| COC1=CCC23C(=O)C=CC(=O)C2(C1)C(=O)c1ccccc1C3=O (stereo not drawn) | 32% (inactive) |
| CCCCN(CCCC)c1ccc(N=Nc2ccc(S(=O)(=O)O)cc2)cc1 | 8% (inactive) |
| c1ccc2nc3c(nc2c1)sc1ccccc13 | 45% (inactive) |
| O=C1c2ccccc2-c2ccc(N=Cc3ccccc3)cc21 | -4% (inactive) |
| CNC(=S)N/N=C(/C)CCC/C(C)=N/NC(=S)NC | 19% (inactive) |
| Nc1ccc(/C=C/c2ccc3cccnc3c2)cc1 | 11% (inactive) |
| COc1ccc2c3c1OC(C)C31CC(=O)CCC1CC2 (stereo not drawn) | 3% (inactive) |
| CCOC(=O)Nc1ccc(C)c(NC(=O)OCC)c1 | 30% (inactive) |
| CCN(CC)CCNc1ccc2nc(C)n3c4ccc(OC)cc4c(=O)c1c23 | 57% (inactive) |

| Structure (SMILES) | growth inhibition |
| --- | --- |
| C[N+](C)([O-])CCCNc1c2ccccc2nc2cccc([N+](=O)[O-])c12 | 96% (active) |
| O=C(c1cc(=O)c2ccc(O)cc2o1)c1ccc(Cl)cc1Cl | 19% (inactive) |
| CCCNC(=O)OCc1c(COC(=O)NCCC)c(-c2ccc(Cl)c(Cl)c2)n2c1CCC2 | 2% (inactive) |
| O=C(Cc1ccccc1)NN1C(=O)C(Cl)C1c1cc(Br)cc(Br)c1O (stereo not drawn) | 88% (active) |
| CCOC(=O)C(Cc1c2ccccc2cc2ccccc12)(NC(C)=O)C(=O)OCC | -1% (inactive) |
| O=[N+]([O-])/C=C/c1cc2ccc3ccccc3c2[nH]1 | 90% (active) |
| Fc1ccc(Nc2ccc3ccccc3c2)cc1 | 0% (inactive) |
| O=S1(=O)CCC2=CC(C(F)(F)F)=CC(C(F)(F)F)=CN21 | 79% (active) |
| CCCCS/C(=C(/C#N)C(N)=O)c1cc2c([nH]1)CCCC2 | -24% (inactive) |
| O=C(O)c1ccccc1C(=O)OC1CCc2ccccc2C1 (stereo not drawn) | -1% (inactive) |
| NC(=S)N/N=C1\c2ccccc2CCC1CCC1(O)CCc2ccccc2C1=O (stereo not drawn) | 63% (inactive) |
| Cc1cccc2c(Cl)c3cccc(C)c3nc12 | -1% (inactive) |
| CC(C)OC(=O)NNc1c(Cl)cc(Cl)cc1Cl | 33% (inactive) |
| Nc1ccc2c(c1)C(=O)c1c(F)cccc1-2 | 31% (inactive) |
| N#CSCC1COc2ccccc2O1 (stereo not drawn) | 17% (inactive) |
| Cc1ccc(S(=O)(=O)NC(=O)C2C(=O)CC3(CCCCC3)CC2=O)cc1 | -16% (inactive) |
| CC1=NN(C(=O)c2ccccc2O)C(=O)/C1=C/c1ccco1 | 48% (inactive) |
